Laboratory results as given in PubChem BioAssay (Tox21).
Values joined by “and” are separate entries in the source; they are usually repeats but may differ in a detail not shown here. Equal values may be shown once. Inconclusive results are not listed. Where a call stands in place of a potency, no number is given. Where a structure was tested more than once in an assay, its records may differ in their call. Active and inactive are the calls of the source. Unless noted, calls follow the shape of the full dose curve.

How the values were obtained:
[1] = Nuclear factor erythroid 2-related factor 2/antioxidant responsive element (Nrf2/ARE) small molecule agonists: qHTS cell viability counter screen in human keratinocytes (AID 1919968; active = well fitted curve in the direction sought with a large enough effect in the repeat runs; an effect the other way counts as inactive or inconclusive; also: nearly all actives have a fitted effect of over 55% in size; also: potency is read from the fitted curve at half-maximal effect)
Summary of the method: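 HaCaT ARE reporter line, 1,500 cells/well; 5 h settle, 37 C/5% CO2; cpd in DMSO pinned; 23 h exposure; CellTiter-Fluor, 1 h; fluorescence.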

[2] = Nuclear factor erythroid 2-related factor 2/antioxidant responsive element (Nrf2/ARE) small molecule agonists: luciferase reporter gene qHTS assay in human keratinocytes (AID 1919969); also: nearly all actives have a fitted effect of over 35% in size; also: potency is read from the fitted curve at half-maximal effect
[3] = target: Gonadotropin-releasing hormone receptor (Homo sapiens) (UniProt P30968); experiment: Human gonadotropin-releasing hormone receptor (GnRHR) small molecule agonists, calcium flux assay in GnRHR-HEK293 cells (AID 1920063); also: nearly all actives have a fitted effect of over 35% in size
Summary of the method: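 GnRHR-HEK293, 1500 cells/well, 18 h 37 C/5% CO2; Ca dye 1 h 37 C; cpd pinned (DMSO), agonist mode; kinetic FL 480/540, 3 min, 1 s reads; 15 conc, n=3.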

[4] = target: KiSS-1 receptor (Homo sapiens) (UniProt Q969F8); experiment: Human kisspeptin (KISS1R) small molecule agonists, calcium flux assay in KISS1R-HEK293 cells (AID 1920064; active = well fitted curve in the direction sought with a large enough effect in the repeat runs; an effect the other way counts as inactive or inconclusive)
Summary of the method: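 Stable human KISS1R HEK293 line; 18 h plating, 37 C/5% CO2; calcium dye 1 h 37 C; compound pin transfer; kinetic fluorescence Ex/Em 480/540, 3 min.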

[5] = G protein-coupled receptor (GPCR) small molecule agonists, calcium flux assay: HEK293 wild type cell line counter screen (AID 1920065)
Summary of the method: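 Kinetic fluorescence at Ex/Em 480/540, recorded every second over 3 min, served as the read-out after compound addition. Each compound was tested at 15 concentrations in triplicate on cells pre-loaded with calcium dye for 1 h.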

[6] = p53 small molecule agonists, cell-based qHTS assay with rat liver microsomes (AID 1963578)
Summary of the method: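 Fluorescence from a beta-lactamase reporter under a p53 response element was measured after cells had been incubated 16 h at 37 C with test compound and rat liver microsomes plus NADPH (0.5 mg/mL final each).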

[7] = p53 small molecule agonists, cell-based qHTS assay: qHTS cell viability counter screen (AID 1963581); also: nearly all actives have a fitted effect of over 45% in size; also: potency is read from the fitted curve at half-maximal effect
Summary of the method: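 HCT-116 p53RE-bla cells, 4,000/well, plated 5 h before compound pin transfer; 16 h at 37 C; bla substrate 2 h RT; then CellTiter-Glo, 30 min RT, luminescence.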

[8] = p53 small molecule agonists, cell-based qHTS assay (AID 1963582; active = well fitted activation curve with a large enough effect in the signal ratio in the repeat runs, not every such curve was filed as active; the % refers to the signal ratio)
Summary of the method: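 Reporter line: p53RE-bla. Pre-incubation 5 h, 37 C, 5% CO2; compound (DMSO, pin tool) 16 h, 37 C; B/G FRET substrate 2 h RT; fluorescence intensity read.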

[9] = target: 5-hydroxytryptamine receptor 2A (Homo sapiens) (UniProt P28223); experiment: 5-hydroxytryptamine receptor 2A (HTR2A) small molecule antagonists, cell-based qHTS assay (AID 1963586); also: nearly all actives have a fitted effect of over 45% in size
Summary of the method: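 Antagonist-mode intracellular calcium assay: DOI (4 nM) added after 5 min compound pre-incubation at room temperature to dye-loaded HTR2A-CHO cells. Fluorescence followed for 3 min, sampled every second.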

[10] = target: 5-hydroxytryptamine receptor 2A (Homo sapiens) (UniProt P28223); experiment: 5-hydroxytryptamine receptor 2A (HTR2A) small molecule agonists, cell-based qHTS assay (AID 1963587); also: nearly all actives have a fitted effect of over 30% in size
Summary of the method: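 HTR2A-CHO cells, plated 18 h at 37 C/5% CO2, dye-loaded 1 h at 37 C; compounds in DMSO added by pin tool (agonist mode). Intracellular calcium flux read as kinetic fluorescence on FDSS over 2 min at 1 s intervals.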

[11] = target: Muscarinic acetylcholine receptor M1 (Homo sapiens) (UniProt P11229); experiment: Cholinergic receptor muscarinic 1 (CHRM1) small molecule antagonists, cell-based qHTS assay (AID 1963588); also: nearly all actives have a fitted effect of over 40% in size; also: potency is read from the fitted curve at half-maximal effect
Summary of the method: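 CHRM1-CHO calcium-flux assay, antagonist mode. Cells were seeded 18 h, dye-loaded 1 h at 37 C and given compound for 5 min at RT, then acetylcholine was added at 50nM. FDSS fluorescence was read 3 min; 15 concentrations, three runs.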

[12] = target: Muscarinic acetylcholine receptor M1 (Homo sapiens) (UniProt P11229); experiment: Cholinergic receptor muscarinic 1 (CHRM1) small molecule agonists, cell-based qHTS assay (AID 1963589); also: nearly all actives have a fitted effect of over 35% in size
Summary of the method: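 Human M1 in stable CHO line; 18 h plating, 1 h dye load 37 C; cpd added (agonist mode); Ca2+ fluorescence kinetic read, 1 s intervals; 15 conc, 3 runs.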

[13] = cAMP Responsive Elements (CRE) small molecule agonists, cell-based qHTS assay (AID 1963590)
Summary of the method: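 HEK 293T CRE-bla, 2,000 cells/well, 18 h preincubation 37 C/5% CO2; cpds (DMSO) pinned, 3 h; LiveBLAzer B/G FRET substrate, 2 h RT.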

[14] = cAMP Responsive Elements (CRE) small molecule antagonists, cell-based qHTS assay (AID 1963591; active = well fitted inhibition curve with a large enough effect in the signal ratio in the repeat runs, not every such curve was filed as active; the % refers to the signal ratio)
Summary of the method: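 Beta-lactamase reporter read by FRET substrate (LiveBLAzer B/G) after 2 h at room temperature. CRE-bla HEK293T cells had received compound plus 0.25 uM (final) NKH477 for 3 h at 37 °C.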

[15] = target: Beta-2 adrenergic receptor (Homo sapiens) (UniProt P07550); experiment: Adrenergic beta2 receptor (ADRB2) small molecule antagonists, cell-based qHTS assay (AID 1963592); also: nearly all actives have a fitted effect of over 50% in size; also: potency is read from the fitted curve at half-maximal effect
Summary of the method: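 Cells (CHO, stable ADRB2 overexpression) incubated 18-20hr at 37C; compounds added from DMSO; agonist mix (1nM isoproterenol, 100uM IBMX, 25uM Ro-20-1724) added; 0.5hr RT; d2-cAMP and anti-cAMP-cryptate added; 1hr RT; 665/615 nm read.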

[16] = target: Beta-2 adrenergic receptor (Homo sapiens) (UniProt P07550); experiment: Adrenergic beta2 receptor (ADRB2) small molecule agonists, cell-based qHTS assay (AID 1963593);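 also: CHO cells stably overexpressing human ADRB2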
Summary of the method: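 CHO cells stably over-expressing ADRB2 were plated overnight at 37C, then dosed with compounds plus a stimulation mix containing 100uM IBMX and 25uM Ro-20-1724 for 0.5hr at room temperature. cAMP was measured by HTRF competition, 1hr.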

[17] = target: D(2) dopamine receptor (Homo sapiens) (UniProt P14416); experiment: Dopamine D2 receptor (DRD2) small molecule agonists, cell-based qHTS assay (AID 1963594); also: nearly all actives have a fitted effect of over 35% in size
Summary of the method: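 HEK293 cells stably expressing DRD2 were cultured 24 h at 37 C, then given Ro20-1724 (0.1 mM final) and compounds for 10 min at room temperature. NKH477 (200nM) was then added for 30 min. cAMP was read by HTRF.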

[18] = target: D(2) dopamine receptor (Homo sapiens) (UniProt P14416); experiment: Dopamine D2 receptor (DRD2) small molecule antagonists, cell-based qHTS assay (AID 1963595; active = well fitted inhibition curve with a large enough effect in the signal ratio in the repeat runs, with a control signal flat; the % refers to the signal ratio; also: potency is read from the fitted curve at half-maximal effect)
Summary of the method: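 HTRF cAMP read-out at 665 and 620 nm emission (340 nm excitation). Antagonist mode: compounds were tested against 12 nM quinpirole in DRD2-HEK293 cells, with 200 nM NKH477 raising cAMP and 0.1 mM Ro20-1724 blocking its breakdown.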

[19] = p53 small molecule agonists, cell-based qHTS assay with rat liver microsomes: qHTS cell viability counter screen (AID 1963580); also: nearly all actives have a fitted effect of over 45% in size; also: potency is read from the fitted curve at half-maximal effect
Summary of the method: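 In HCT-116 cells carrying a p53 response element-bla reporter, compounds were metabolically activated in situ by rat liver microsomes with NADPH over 16 h. Cell ATP content then served as the cytotoxicity measure.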

[20] = p53 small molecule agonists, cell-based qHTS assay with human liver microsomes: qHTS cell viability counter screen (AID 1963579); also: potency is read from the fitted curve at half-maximal effect; nearly all actives have a fitted effect of over 45% in size
Summary of the method: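 Seed p53RE-bla cells at 4,000 per well; incubate 5 h at 37 C; add compound, human liver microsomes and NADPH; incubate 16 h at 37 C; add CellTiter-Glo; after 30 min at room temperature, read luminescence.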

Chain of Beta-2 adrenergic receptor (Homo sapiens) (P07550 whole entry, looked up): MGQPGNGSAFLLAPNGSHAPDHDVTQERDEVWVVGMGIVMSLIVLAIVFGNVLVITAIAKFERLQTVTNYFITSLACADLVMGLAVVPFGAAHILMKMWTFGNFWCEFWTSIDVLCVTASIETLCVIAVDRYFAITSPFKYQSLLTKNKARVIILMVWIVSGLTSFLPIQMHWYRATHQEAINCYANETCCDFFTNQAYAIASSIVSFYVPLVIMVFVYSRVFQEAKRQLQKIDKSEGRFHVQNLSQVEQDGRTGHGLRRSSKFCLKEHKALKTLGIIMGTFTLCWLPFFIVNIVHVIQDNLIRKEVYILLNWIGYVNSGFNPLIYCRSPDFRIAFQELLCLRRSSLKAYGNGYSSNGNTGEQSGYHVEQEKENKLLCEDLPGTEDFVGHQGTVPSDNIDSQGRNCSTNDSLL
Chain of Muscarinic acetylcholine receptor M1 (Homo sapiens) (P11229 whole entry, looked up): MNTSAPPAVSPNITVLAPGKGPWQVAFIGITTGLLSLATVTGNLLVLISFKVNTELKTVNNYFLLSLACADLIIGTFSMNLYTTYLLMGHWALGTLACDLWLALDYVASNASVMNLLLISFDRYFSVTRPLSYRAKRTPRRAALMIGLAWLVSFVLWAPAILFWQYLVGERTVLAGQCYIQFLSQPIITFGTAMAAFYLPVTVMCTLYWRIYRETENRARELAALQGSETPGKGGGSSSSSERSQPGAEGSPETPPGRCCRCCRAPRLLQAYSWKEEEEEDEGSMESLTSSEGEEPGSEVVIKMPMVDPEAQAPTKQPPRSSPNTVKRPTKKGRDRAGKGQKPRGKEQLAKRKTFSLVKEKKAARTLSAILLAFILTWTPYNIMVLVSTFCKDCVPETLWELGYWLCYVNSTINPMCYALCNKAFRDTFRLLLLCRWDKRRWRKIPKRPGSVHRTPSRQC
Chain of D(2) dopamine receptor (Homo sapiens) (P14416 whole entry, looked up): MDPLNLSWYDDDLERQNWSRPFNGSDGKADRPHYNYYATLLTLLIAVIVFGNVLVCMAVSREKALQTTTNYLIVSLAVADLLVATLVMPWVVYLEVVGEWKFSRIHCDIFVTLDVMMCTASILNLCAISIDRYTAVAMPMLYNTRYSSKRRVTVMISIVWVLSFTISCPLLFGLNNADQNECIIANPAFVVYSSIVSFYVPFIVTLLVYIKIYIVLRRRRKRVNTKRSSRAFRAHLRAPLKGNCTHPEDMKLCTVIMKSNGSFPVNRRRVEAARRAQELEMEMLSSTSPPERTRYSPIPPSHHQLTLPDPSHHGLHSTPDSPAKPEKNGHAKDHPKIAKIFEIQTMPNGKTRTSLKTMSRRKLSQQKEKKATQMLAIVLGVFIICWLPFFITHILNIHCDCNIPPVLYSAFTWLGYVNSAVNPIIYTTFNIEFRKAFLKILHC
Chain of 5-hydroxytryptamine receptor 2A (Homo sapiens) (P28223 whole entry, looked up): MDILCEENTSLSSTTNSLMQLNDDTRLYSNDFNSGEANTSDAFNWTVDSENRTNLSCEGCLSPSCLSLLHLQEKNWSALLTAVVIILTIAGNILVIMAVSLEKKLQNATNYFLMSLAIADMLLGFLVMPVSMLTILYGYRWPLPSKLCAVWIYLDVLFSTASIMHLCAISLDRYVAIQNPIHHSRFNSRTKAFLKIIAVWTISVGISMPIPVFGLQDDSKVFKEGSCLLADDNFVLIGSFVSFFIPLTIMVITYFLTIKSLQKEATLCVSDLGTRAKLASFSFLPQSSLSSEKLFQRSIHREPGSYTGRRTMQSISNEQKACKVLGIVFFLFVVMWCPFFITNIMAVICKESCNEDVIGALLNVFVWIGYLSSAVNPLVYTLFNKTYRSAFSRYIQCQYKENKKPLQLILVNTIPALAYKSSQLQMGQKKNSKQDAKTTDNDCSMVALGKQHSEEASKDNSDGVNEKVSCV
Chain of KiSS-1 receptor (Homo sapiens) (Q969F8 whole entry, looked up): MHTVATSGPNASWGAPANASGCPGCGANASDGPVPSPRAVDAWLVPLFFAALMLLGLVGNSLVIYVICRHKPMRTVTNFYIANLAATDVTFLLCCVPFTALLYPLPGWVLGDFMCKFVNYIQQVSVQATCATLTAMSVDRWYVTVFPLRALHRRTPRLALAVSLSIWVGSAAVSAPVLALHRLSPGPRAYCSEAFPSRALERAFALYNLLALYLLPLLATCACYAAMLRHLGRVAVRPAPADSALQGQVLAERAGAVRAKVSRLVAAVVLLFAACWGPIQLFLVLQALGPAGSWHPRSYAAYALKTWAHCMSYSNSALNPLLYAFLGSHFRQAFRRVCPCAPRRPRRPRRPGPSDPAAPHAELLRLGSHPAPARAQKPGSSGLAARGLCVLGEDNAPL
Chain of Gonadotropin-releasing hormone receptor (Homo sapiens) (P30968 whole entry, looked up): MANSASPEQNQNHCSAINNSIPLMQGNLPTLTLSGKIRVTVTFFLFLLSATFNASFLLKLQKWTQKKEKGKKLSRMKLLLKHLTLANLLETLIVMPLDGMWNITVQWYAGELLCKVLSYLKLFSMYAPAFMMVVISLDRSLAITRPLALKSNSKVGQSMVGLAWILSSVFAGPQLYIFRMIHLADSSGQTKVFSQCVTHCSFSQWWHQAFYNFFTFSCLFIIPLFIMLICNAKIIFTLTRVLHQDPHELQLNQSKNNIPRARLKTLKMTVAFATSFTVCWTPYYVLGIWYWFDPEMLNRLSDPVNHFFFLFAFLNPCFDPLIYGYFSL

Row | SMILES | Potency [1] | Potency [2] | Potency [3] | Potency [4] | Potency [5] | Potency [6] | Potency [7] | Potency [8] | Potency [9] | Potency [10] | Potency [11] | Potency [12] | Potency [13] | Potency [14] | Potency [15] | Potency [16] | Potency [17] | Potency [18] | Potency [19] | Potency [20]
1 | OCCOCCOCCOCCO | inactive | inactive | inactive | inactive | inactive | inactive | inactive | inactive | inactive | inactive | inactive | inactive | inactive | inactive | inactive | inactive | inactive | inactive | – | –
2 | CCC(O)OC(O)CC (centres undefined) | inactive | inactive | inactive | inactive | inactive | inactive | inactive | inactive | inactive | – | inactive | inactive | inactive | inactive | inactive | inactive | inactive | inactive | inactive | –
3 | O=Cc1ccccc1O | inactive | inactive | inactive | inactive | inactive | inactive | inactive | – | inactive | inactive | inactive | inactive | inactive | inactive | inactive | inactive | inactive | inactive | inactive | –
4 | CN(C)c1ccc(C(=C2C=CC(=[N+](C)C)C=C2)c2ccccc2)cc1 | 4.33 µM (active) and 6.68 µM (active) | 1.22 µM (active) | inactive | inactive | inactive | inactive | 4.08 µM (active) and 3.97 µM (active) | – | inactive | inactive | 4.72 µM (active) and inactive and 18.3 µM (active) | inactive | – | – | – | – | – | 16.8 µM (active) | – | 14.5 µM (active) [middle of 4 runs]
5 | Cc1cc(Cc2cc(C)cc(C(C)(C)C)c2O)c(O)c(C(C)(C)C)c1 | 13.8 µM (active) and 13.7 µM (active) | inactive | inactive | inactive | inactive | inactive | inactive | – | inactive | inactive | inactive | inactive | – | – | 34.6 µM (active) and inactive | – | inactive | – | inactive and 36.3 µM (active) | –
6 | CC1=C(/C=C/C(C)=C/C=C/C(C)=C/C(=O)O)C(C)(C)CCC1 | inactive | 68.7 µM (active) and 68.5 µM (active) and 23.7 µM (active) | inactive | inactive | inactive | inactive | inactive | inactive | – | – | – | – | inactive | inactive | inactive | inactive | inactive | inactive | inactive | –
7 | CCCCCCCCCCN | inactive | inactive | inactive | inactive | inactive | inactive | inactive | inactive | inactive | inactive | inactive | – | inactive | inactive | inactive | inactive | inactive | inactive | inactive | –
8 | Cc1noc(NS(=O)(=O)c2ccc(N)cc2)c1C | inactive | inactive | inactive | inactive | inactive | inactive | inactive | inactive | – | – | – | – | inactive | inactive | inactive | inactive | inactive | inactive | inactive | –
